Inconclusive results are not listed. A call without a number means that no potency is given here. Some structures have more than one record in an assay (separate samples or runs), and their calls can disagree. Calls of active or inactive are those of the source. Calls follow the shape of the dose curve; as a rule, active = well fitted inhibition curve with a large enough effect; inconclusive = small, poorly fitted or top-dose-only effect; inactive = flat fitted curve, though single readings scatter.
Potency is read from the fitted curve at half-maximal effect.

Sequence of Glutathione peroxidase 1 (Homo sapiens) (P07203 whole entry, looked up): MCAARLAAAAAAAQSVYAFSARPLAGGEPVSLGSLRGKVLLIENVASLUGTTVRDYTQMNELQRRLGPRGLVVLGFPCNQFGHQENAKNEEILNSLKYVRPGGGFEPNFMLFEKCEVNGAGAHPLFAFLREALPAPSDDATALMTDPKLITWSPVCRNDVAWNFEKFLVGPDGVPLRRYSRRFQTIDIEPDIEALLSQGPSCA

The experiment has as its target Glutathione peroxidase 1 (Homo sapiens) (UniProt P07203). Nature of the experiment: Primary qHTS Assay for Inhibitors of Recombinant Selenoprotein Glutathione Peroxidase 1 (GPX1) (AID 1845191). Also: nearly all actives have a fitted effect of over 65% in size. The note with it: recombinant GPX1, GR-coupled NADPH fluorescence, 15 min; series mostly up to 48.8 µM; activity, negative = inhibition: at the top concentration. From the text: Assay Provider: Elias S.J. Arner MD PhD.
Department of Medical Biochemistry and Biophysics
Karolinska Institutet, Solna, Stockholm, Sweden
Selenoprotein glutathione peroxidases (GPX), like the ubiquitously expressed GPX1 and the ferroptosis modulator GPX4, enact their antioxidant activities by reducing hydroperoxides using glutathione. […] GPX1 and GPX4 inhibitors have thus shown promise as anti-cancer agents. Existing inhibitors are often promiscuous, or modulate GPX activity only indirectly, so novel direct inhibitors identified through screening against GPX1 and GPX4 could be valuable. Here, we developed optimized glutathione reductase (GR)-coupled GPX assays for the biochemical high-throughput screen (HTS) of almost 12,000 compounds with known mechanisms of action. Initial hits were triaged using a GR counter-screen, assessed for isoform specificity using a separate GPX2 assay, and were assessed for general selenocysteine-targeting activity using a thioredoxin reductase (TXNRD1) assay. With this suite of assays, we identified novel GPX1/GPX2- and GPX4-specific inhibitors and can here present a validated pipeline for future discovery research for selenoprotein-targeting agents.
SEQUENCE No. (e.g., 1, 2, 3, etc.); […] (e.g., Cells, Incubation, Reagent, etc.); VALUE; DESCRIPTION.
1; Reagent 1; 3 uL; GPx1 enzyme or no enzyme control in 1536-well, black, solid Greiner assay plate.
2; Compound; 25 nL; Kalypsis pin tool (Wako USA) equipped with a 1536-well pin head.
3; Incubation; 30 min; room temperature.
4; Reagent 2; 1 uL; 10 nM GPX1, 1 mM GSH, 0.5 mM CHP, 0.5 mM NADPH, 100 nM GR, 0.01% BSA substrate
5; Detection; Fluorescence; ViewLux microplate reader, excitation 340 nm and emission 450 nm.
6; Incubation; 15 min; room temperature.
7; Detection; Fluorescence; ViewLux microplate reader, excitation 340 nm and emission 450 nm.
NOTES (numbers refer to Sequence numbers above)
1. 3 uL of 16.66 nM GPX1 and 0.016% BSA in assay buffer (50 mM Tris-HCl, 2 mM EDTA (pH 7.5), 150 mM NaCl) was added to columns 3-48 of 1536-well assay plates using a BioRAPTR Flying Reagent Dispenser (Let's Go Robotics (LGR), Carlsbad, CA). A no-enzyme control (0.01% BSA in TES assay buffer) was added to columns 1-2.
2. 25 nL of test compounds and DMSO controls were added to each well with a pin tool (Kalypsys).
3. The assay plates were incubated for 30 minutes at room temperature.
4. 1 uL of master mix (500 nM glutathione reductase (GR), 5 mM reduced glutathione (GSH), 2.5 mM NADPH in assay buffer) was added. 1 uL of cumene hydroperoxide (CHP) ([2.5 mM] in 50% EtOH) was then added within 5 minutes to initiate the reaction. Final concentrations were: 10 nM GPX1, 1 mM GSH, 0.5 mM CHP, 0.5 mM NADPH, 100 nM GR, 0.01% BSA.
5. Initial fluorescence readout (t=0) at 340/450 nm was measured using a ViewLux multimodal detector (PerkinElmer, Waltham, MA).
7. Endpoint fluorescence readout (t=15) at 340/450 nm was measured 15 min after room temperature incubation.
For `CC(=O)N(C)C1(c2ccccc2)CCN(CCC[C@]2(c3ccc(Cl)c(Cl)c3)CCCN(C(=O)c3ccccc3)C2)CC1`, the “activity, negative = inhibition” value is -26.2% (inactive).
Consider `O=c1c(-c2ccc(O)cc2)coc2cc(O)ccc12`, for which the Potency entry is “inactive”.
For the compound `CN(C)Cc1cccc(N=C(c2ccccc2)c2c(O)[nH]c3cc(C(=O)N(C)C)ccc23)c1`, the result was inactive.
Consider `C[C@H](NC(=O)c1sccc1OCc1ccc(Cl)cc1)c1ccccc1`, for which the result was inactive.
On the same count and under the same terms, the entry for `CC(C)(C)C(=O)Oc1ccc2c(c1)nc(NC(=O)c1cccc([N+](=O)[O-])c1)n2CCCO` is “inactive”.
In the case of `COc1ccc2c(Oc3ccc(NC(=O)c4c(C)n(CC(C)(C)O)n(-c5ccccc5)c4=O)nc3)ccnc2c1`, the Potency entry is “inactive”.
On the same count and under the same terms, with `COc1ccc2cc(-c3nc(-c4ccc(S(C)=O)cc4)[nH]c3-c3ccncc3)ccc2c1` (stereo not given) the entry was “inactive”.
The same measure, in the same setting: with `CC(=O)c1ccc(S(=O)(=O)NC(=O)NC2CCCCC2)cc1` the entry was “inactive”; with `CO[C@H]1C(=O)[C@]2(C)[C@@H](OC)C[C@H]3OC[C@@]3(OC(C)=O)[C@H]2[C@H](OC(=O)c2ccccc2)[C@]2(O)C[C@H](OC(=O)[C@H](O)[C@@H](NC(=O)OC(C)(C)C)c3ccccc3)C(C)=C1C2(C)C`, “inactive”.
As for `Cc1ccc(F)c(NC(=O)Nc2ccc(-c3cccc4[nH]nc(N)c34)cc2)c1`, the outcome was inactive.
For `O=C1NC(=O)C(c2ccccc2)(c2ccccc2)N1`, the Potency result is “inactive”.
The same measure, in the same setting: with `CN(C)CCC(c1ccccc1)c1ccccn1` (stereo not given) the entry was “inactive”; with `COc1cc(N2CCC(N3CCN(C)CC3)CC2)ccc1Nc1ncnc(Nc2ccccc2S(=O)(=O)C(C)C)n1`, “inactive”; with `CC1(C)CCC2=C(O1)c1ccccc1C(=O)C2=O`, 16.3 µM (active) and inactive.
The same measure, in the same setting: with `O=C(O)c1ccccc1C(=O)Nc1ccc(-c2ccccc2)cc1` the entry was “inactive”; with `CCn1c(C(=O)N(C2CC2)C2CC2)cc2c3c(ncn3C)c(Nc3cc(C)n(C)n3)nc21`, “inactive”; with `COc1cc(Nc2ncc(F)c(Nc3ccc4c(n3)NC(=O)C(C)(C)O4)n2)cc(OC)c1OC`, “inactive”.
The same measure, in the same setting: with `COc1ccc2cccc(CCNC(C)=O)c2c1` the entry was “inactive”; with `CCN1CCC[C@H]1CNC(=O)c1cc(S(N)(=O)=O)ccc1OC`, “inactive”.
Turning to `CCn1cc(C(=O)O)c(=O)c2ccc(C)nc21`, the Potency entry is “inactive”.
In the case of `COc1ccc(-c2coc3cc(O)cc(O)c3c2=O)cc1`, the “activity, negative = inhibition” value is -5.96% (inactive).
Same read-out and setting: the figure for `Cn1c(N2CCCCS2(=O)=O)nc(C(=O)NCc2ccc(F)cc2)c(O)c1=O` is -2.23% (inactive).
On to `COc1cc2ncnc(Nc3ccc(F)c(Cl)c3)c2cc1OCCCN1CCOCC1`, for which the Potency entry is “inactive”.
The same measure, in the same setting: with `CO[C@@H](C(=O)N1Cc2[nH]nc(NC(=O)c3ccc(N4CCN(C)CC4)cc3)c2C1)c1ccccc1` the entry was “inactive”.
`Cc1ccccc1C(C(=O)NC1CCCCC1)N(C(=O)Cn1ccnc1C)c1cccc(F)c1` (stereo not given): the result was inactive.
Still for that read-out and setting: with `CCc1ccc(OCc2ccccc2C(=O)Nc2ccc3nc(C)cc(N)c3c2)cc1` the entry was “inactive”; with `O=C(Nc1cc(Cl)cc2c1[nH]c1cnccc12)c1cccnc1`, “inactive [at 27.7 µM]”.
Regarding `O=c1cc(N2CCOCC2)oc2c(-c3cccc4c3sc3ccccc34)cccc12`, the “activity, negative = inhibition” value is -2.42% (inactive).
Turning to `CC(=O)O[C@]1(C(C)=O)CC[C@H]2[C@@H]3C=C(Cl)C4=CC(=O)[C@@H]5C[C@@H]5[C@]4(C)[C@H]3CC[C@@]21C`, the Potency result is “inactive”.
For the compound `Cc1ccc(/C=N/NC(=O)c2ccccc2Oc2ccccc2)o1`, the outcome was inactive.
The same measure, in the same setting: the entry for `N[C@@]1(C(=O)O)CS(=O)(=O)[C@H]2[C@H](C(=O)O)[C@H]21` is “inactive”.
`CCCNC(=O)NS(=O)(=O)c1ccc(Cl)cc1`: the Potency entry is “inactive”.
On the same count and under the same terms, with `O=C(Nc1ccccc1Br)N[C@@H]1CCN(c2ccc(C(F)(F)F)cn2)C1` the entry was “inactive”.
Regarding `O=C(NOCC(O)CO)c1cc(Br)c(F)c(F)c1Nc1ccc(I)cc1F` (stereo not given), the outcome was inactive.
With `O=C(O)c1cc(-c2ccccc2)nc2ccccc12`, the “activity, negative = inhibition” value is -12.8% (inactive).
The same measure, in the same setting: with `N[C@H](CSC(c1ccccc1)(c1ccccc1)c1ccccc1)C(=O)O` the figure was -9.84% (inactive).
Regarding `O=C(Nc1ccccc1-c1cn2c(CN3CCNCC3)csc2n1)c1cnc2ccccc2n1`, the Potency entry was “inactive”.
For the compound `CC[C@]1(O)C[C@@H]2CN(CCc3c([nH]c4ccccc34)[C@@](C(=O)OC)(c3cc4c(cc3OC)N(C)[C@H]3[C@@](O)(C(=O)OC)[C@H](OC(C)=O)[C@]5(CC)C=CCN6CC[C@]43[C@@H]65)C2)C1`, the “activity, negative = inhibition” value was 4.83% (inactive).
Consider `C[C@H](NC(=O)C(=O)Nc1ccccc1C(C)(C)C)C(=O)N[C@@H](CC(=O)O)C(=O)COc1c(F)c(F)cc(F)c1F`, for which the outcome was inactive.
Same read-out and setting: the entry for `O=C(NC1CCOCC1)c1ccc(-c2cc(-c3cn[nH]c3-c3ccccn3)ccn2)cc1` is “inactive”.

The values are drawn from PubChem BioAssay (NCATS).
